Assay results taken from PubChem BioAssay.
Active and inactive are the calls of the source. Cut-off read from the data, not from the text of the source, unless noted: active = inhibition above about 80%; inactive = the rest.

Experiments:
[1] = LFS_MB_P medulloblastoma growth inhibition, cell-based, chromothripsis tumors, cisplatin or BGB combos (AID 1671449); conditions: LFS_MB_P medulloblastoma cells;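 note: cells exposed for 96 hours; 0% = vehicle DMSO and 100% = killing by high DMSO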
[2] = HDN33 neuroblastoma growth inhibition, cell-based, chromothripsis tumors, cisplatin or BGB combos (AID 1671450); conditions: HDN33 neuroblastoma cells, stronger effect = higher value;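 note: cells exposed to compound for four days; 0% = vehicle DMSO and 100% = cell killing by high DMSO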
[3] = ICB984 medulloblastoma cell growth inhibition, synergistic combos for chromothripsis tumors, cisplatin or BGB combos (AID 1671451; call rule not given here;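 note: cells exposed for 96 hours before readout; 0% = vehicle DMSO and 100% = killing by high DMSO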); conditions: ICB984 medulloblastoma cells, drug combinations, stronger effect = higher value
[4] = LFS_MB_1R medulloblastoma cell growth inhibition, synergistic combos for chromothripsis tumors, cisplatin or BGB combos (AID 1671452); conditions: LFS_MB_1R medulloblastoma cells, stronger effect = higher value;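 note: cells exposed for 96 hours before readout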
[5] = HTB85 osteosarcoma cell growth inhibition, synergistic combos for chromothripsis tumors, BGB or cisplatin IC20 combos (AID 1671453); conditions: HTB85 osteosarcoma cells, drug combinations, stronger effect = higher value;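 note: cells exposed for 96 hours before readout; 0% = vehicle DMSO and 100% = high DMSO killing control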
[6] = CRL2098 osteosarcoma cell growth inhibition, synergistic combos for chromothripsis tumors, BGB or cisplatin IC20 combos (AID 1671454); conditions: CRL2098 osteosarcoma cells, drug combinations, stronger effect = higher value;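 note: cells exposed for 96 h before readout; 0% = vehicle DMSO and 100% = killing by high DMSO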
[7] = HD-MB03 medulloblastoma cell growth inhibition, synergistic combos for chromothripsis tumors, BGB or cisplatin IC20 combos (AID 1671455; in the data active = inhibition above about 83%;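 note: 0% = vehicle DMSO and 100% = high DMSO as cytotoxic control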); conditions: HD-MB03 medulloblastoma cells, stronger effect = higher value
[8] = UWB1.289 ovarian carcinoma cell growth inhibition, synergistic combos for chromothripsis tumors, BGB or cisplatin combos (AID 1671456); conditions: UWB1.289 ovarian carcinoma cells, stronger effect = higher value;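 note: cells exposed to compound for four days; 0% = vehicle DMSO and 100% = killing by high DMSO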
[9] = LFS_MB_2R medulloblastoma cell growth inhibition, synergistic combos for chromothripsis tumors, cisplatin combos (AID 1671457); conditions: LFS_MB_2R medulloblastoma cells, stronger effect = higher value;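 note: cells exposed to compound for four days before readout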
[10] = MDA-MB-436 breast carcinoma cell growth inhibition, synergistic combos for chromothripsis tumors, BGB or cisplatin combos (AID 1671458; call rule not given here;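 note: cells exposed for 96 hours; 0% = vehicle DMSO and 100% = killing by high DMSO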); conditions: MDA-MB-436 breast carcinoma growth inhibition, drug combinations, stronger effect = higher value
[11] = UWB1.289_BRCA1 ovarian cancer growth, cell-based, BGB or cisplatin combinations (AID 1671459); conditions: UWB1.289 BRCA1 ovarian carcinoma, drug combinations, stronger effect = higher value
[12] = human astrocyte viability loss, single and combined drugs, cytotoxicity control for chromothriptic childhood tumor combination screen, cell-based, BGB or cisplatin IC20 combos (AID 1671460); conditions: Human astrocytes, drug combinations, stronger effect = higher value;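 note: cells exposed to compounds for 96 hours before viability readout; 0% = vehicle and 100% = killing control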
[13] = growth inhibition of BT084 medulloblastoma cells, cell-based, ICGC_MB145, cisplatin and BGB IC40 combos (AID 1671461); conditions: drug combinations, stronger effect = higher value;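 note: cells exposed to drugs for 96 hours; 0% = vehicle DMSO and 100% = high DMSO full killing control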
[14] = growth inhibition of RCMB18 medulloblastoma cells, cell-based, cisplatin and BGB IC40 combos (AID 1671462); conditions: stronger effect = higher value;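 note: cells exposed to compound for four days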
[15] = growth inhibition of CRL1545 osteosarcoma cells, cell-based, cisplatin and BGB IC20 combos (AID 1671464); conditions: stronger effect = higher value;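 note: cells exposed to compound for 96 hours before readout; 0% = vehicle DMSO and 100% = high DMSO killing control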
[16] = measured here: combination with BGB IC40, at 0.05 µM
[17] = measured here: with BGB IC20 combination, at 0.5 µM
[18] = measured here: with cisplatin IC20 combination, at 0.5 µM
[19] = measured here: combination with cisplatin, at 0.5 µM
[20] = measured here: combination with cisplatin, at 5 µM

With C[C@@H]1O[C@@H](O[C@@H]2[C@@H](O)[C@H](OCCc3ccc(O)c(O)c3)O[C@H](CO)[C@H]2OC(=O)C=Cc2ccc(O)c(O)c2)[C@H](O)[C@H](O)[C@H]1O the inhibition ([1]; at 0.5 µM, stronger effect = higher value) was -19.7% (inactive), the inhibition ([1]; measured here: combination with BGB IC20, at 0.005 µM) was -7.94% and the inhibition ([1]; measured here: combination with BGB IC40, at 0.005 µM) was -47.4%. For the same molecule, the inhibition [1, 16] was -17.9%, the inhibition ([1]; measured here: combination with cisplatin, at 0.5 µM, stronger effect = higher value) was -14.4% and the inhibition ([1]; measured here: combination with cisplatin, at 5 µM, stronger effect = higher value) was -15.6%. For the same molecule, the inhibition ([2]; BGB combo, at 5 µM) was -0.831%, the inhibition ([2]; at 0.5 µM) was 5.6% (inactive) and the inhibition ([2]; cisplatin combo, at 5 µM) was 41%. The inhibition [2, 17] was 2.02%, the inhibition [2, 18] was 15.9% and the inhibition ([2]; single agent, at 5 µM) was 21.8%. The inhibition ([3]; BGB IC20 combo, at 0.005 µM) was -21.2%, the inhibition ([3]; BGB IC40 combo, at 0.005 µM) was -5.21% and the inhibition ([3]; BGB IC40 combo, at 0.05 µM) was -11.9%. For the same molecule, the inhibition ([3]; at 0.5 µM) was -18.6% (inactive), the inhibition ([3]; cisplatin combo, at 0.05 µM) was -17.7% and the inhibition ([3]; cisplatin combo, at 0.5 µM) was -31.1%. The inhibition ([3]; cisplatin combo, at 5 µM) was -7.59%, the inhibition ([3]; measured here: 5 uM single agent, at 5 µM) was -11% and the inhibition ([4]; at 0.5 µM) was -31.7% (inactive). The inhibition [4, 16] was -26.1%, the inhibition [4, 19] was -49.4% and the inhibition [4, 20] was -50.3%. The inhibition ([5]; at 0.5 µM) was -2.22% (inactive), the inhibition ([5]; measured here: with BGB IC20, at 0.5 µM) was 11% and the inhibition ([5]; measured here: with BGB IC20, at 5 µM) was -2.54%. The inhibition ([5]; measured here: with cisplatin IC20, at 0.5 µM) was -24.2%, the inhibition ([5]; measured here: with cisplatin IC20, at 5 µM) was 13.7% and the inhibition ([5]; single agent, at 5 µM) was 14.4%. For the same molecule, the inhibition ([6]; at 0.5 µM) was -20.3% (inactive), the inhibition ([6]; measured here: combination with BGB at IC20, at 0.5 µM) was -22.9% and the inhibition ([6]; measured here: combination with cisplatin at IC20, at 0.5 µM) was -10.2%. For the same molecule, the inhibition ([7]; at 0.5 µM) was -12.4% (inactive), the inhibition ([7]; measured here: combo with BGB at IC20, at 0.5 µM) was -18% and the inhibition ([7]; measured here: combo with cisplatin at IC20, at 0.5 µM) was -15.8%. The inhibition ([8]; at 0.5 µM) was 2.22% (inactive), the inhibition ([8]; measured here: inhibition with BGB combination, at 0.05 µM) was -13.4% and the inhibition ([8]; measured here: inhibition with cisplatin combination, at 0.05 µM) was -3.75%. The inhibition ([9]; at 0.5 µM) was -23.2% (inactive), the inhibition [9, 19] was -31.6% and the inhibition [9, 20] was -36.7%. For the same molecule, the inhibition ([10]; at 0.5 µM) was -13.3% (inactive), the inhibition ([10]; measured here: BGB combination, at 0.5 µM) was -5.37% and the inhibition ([10]; measured here: BGB combination, at 5 µM) was -8.31%. It also gave an inhibition ([10]; measured here: cisplatin combination, at 0.5 µM) of -39.6%, an inhibition ([10]; measured here: cisplatin combination, at 5 µM) of -30.4% and an inhibition ([11]; BGB combination, concentration series, at 5 µM) of -4.79%. The inhibition ([11]; at 0.5 µM) was 2.12% (inactive), the inhibition ([11]; cisplatin combination, concentration series, at 5 µM) was 23.8% and the inhibition ([12]; at 0.5 µM) was 3.51% (inactive). The inhibition ([12]; measured here: combo with BGB IC20, at 0.5 µM) was -0.074%, the inhibition ([12]; measured here: combo with cisplatin IC20, at 0.5 µM) was 5.26% and the inhibition ([13]; at 0.5 µM) was -15.3% (inactive). For the same molecule, the inhibition ([13]; cisplatin combination, at 0.5 µM) was -21.1%, the inhibition ([13]; cisplatin combination, at 5 µM) was -157% and the inhibition ([13]; measured here: BGB IC40 combination 0.05 uM, at 0.05 µM) was -26.5%. The inhibition ([13]; single agent, at 5 µM) was -19.8%, the inhibition ([14]; at 0.5 µM) was -0.47% (inactive) and the inhibition ([14]; cisplatin combo, at 5 µM) was 8.1%. It also gave an inhibition ([14]; measured here: BGB IC40 combination, at 0.05 µM) of -349%, an inhibition [14, 19] of -0.428% and an inhibition ([14]; single agent, at 5 µM) of -0.98%. The inhibition ([15]; at 0.5 µM) was 3.16% (inactive), the inhibition [15, 17] was -11.9% and the inhibition [15, 18] was 9.28%. The inhibition ([15]; single agent, at 0.05 µM) was -3.32% and the inhibition ([15]; single agent, at 5 µM) was 19.3%.
